Measured values: paper PMC8159961, “Exploring protein hotspots by optimized fragment pharmacophores” (Nature Communications, 2021)

Target: histone methyltransferase SET domain containing 2 (SETD2) (Homo sapiens, UniProt Q9BYW2)
Test: primary screen, binary call; higher = more effect of the substance; call rule not given here
Procedure: The Chemiluminescence assay evaluates SETD2 specific tri -methylation activity towards histone H3K36. The kit consist s of recombinant SETD2, S-adenosylmethionine and a specific H3K36me3 antibody and was performed according to the manufacturer’s protocol (Catalo g- No. 52060, https://bpsbioscience.com/setd2 -chemiluminescent-assay-kit-52060). Values were blank corrected and normalized . Enzymatic activities were calculated relative to the positive control of the kit (full enzymatic activity) and to the known SET doma in inhibitor Sinefungin28 used as negative control (complete enzymatic activity inhibition). Compounds used were diluted in DMSO.

histone methyltransferase SET domain containing 2 (SETD2), sequence (Q9BYW2 whole entry, looked up, the tested form may be a part): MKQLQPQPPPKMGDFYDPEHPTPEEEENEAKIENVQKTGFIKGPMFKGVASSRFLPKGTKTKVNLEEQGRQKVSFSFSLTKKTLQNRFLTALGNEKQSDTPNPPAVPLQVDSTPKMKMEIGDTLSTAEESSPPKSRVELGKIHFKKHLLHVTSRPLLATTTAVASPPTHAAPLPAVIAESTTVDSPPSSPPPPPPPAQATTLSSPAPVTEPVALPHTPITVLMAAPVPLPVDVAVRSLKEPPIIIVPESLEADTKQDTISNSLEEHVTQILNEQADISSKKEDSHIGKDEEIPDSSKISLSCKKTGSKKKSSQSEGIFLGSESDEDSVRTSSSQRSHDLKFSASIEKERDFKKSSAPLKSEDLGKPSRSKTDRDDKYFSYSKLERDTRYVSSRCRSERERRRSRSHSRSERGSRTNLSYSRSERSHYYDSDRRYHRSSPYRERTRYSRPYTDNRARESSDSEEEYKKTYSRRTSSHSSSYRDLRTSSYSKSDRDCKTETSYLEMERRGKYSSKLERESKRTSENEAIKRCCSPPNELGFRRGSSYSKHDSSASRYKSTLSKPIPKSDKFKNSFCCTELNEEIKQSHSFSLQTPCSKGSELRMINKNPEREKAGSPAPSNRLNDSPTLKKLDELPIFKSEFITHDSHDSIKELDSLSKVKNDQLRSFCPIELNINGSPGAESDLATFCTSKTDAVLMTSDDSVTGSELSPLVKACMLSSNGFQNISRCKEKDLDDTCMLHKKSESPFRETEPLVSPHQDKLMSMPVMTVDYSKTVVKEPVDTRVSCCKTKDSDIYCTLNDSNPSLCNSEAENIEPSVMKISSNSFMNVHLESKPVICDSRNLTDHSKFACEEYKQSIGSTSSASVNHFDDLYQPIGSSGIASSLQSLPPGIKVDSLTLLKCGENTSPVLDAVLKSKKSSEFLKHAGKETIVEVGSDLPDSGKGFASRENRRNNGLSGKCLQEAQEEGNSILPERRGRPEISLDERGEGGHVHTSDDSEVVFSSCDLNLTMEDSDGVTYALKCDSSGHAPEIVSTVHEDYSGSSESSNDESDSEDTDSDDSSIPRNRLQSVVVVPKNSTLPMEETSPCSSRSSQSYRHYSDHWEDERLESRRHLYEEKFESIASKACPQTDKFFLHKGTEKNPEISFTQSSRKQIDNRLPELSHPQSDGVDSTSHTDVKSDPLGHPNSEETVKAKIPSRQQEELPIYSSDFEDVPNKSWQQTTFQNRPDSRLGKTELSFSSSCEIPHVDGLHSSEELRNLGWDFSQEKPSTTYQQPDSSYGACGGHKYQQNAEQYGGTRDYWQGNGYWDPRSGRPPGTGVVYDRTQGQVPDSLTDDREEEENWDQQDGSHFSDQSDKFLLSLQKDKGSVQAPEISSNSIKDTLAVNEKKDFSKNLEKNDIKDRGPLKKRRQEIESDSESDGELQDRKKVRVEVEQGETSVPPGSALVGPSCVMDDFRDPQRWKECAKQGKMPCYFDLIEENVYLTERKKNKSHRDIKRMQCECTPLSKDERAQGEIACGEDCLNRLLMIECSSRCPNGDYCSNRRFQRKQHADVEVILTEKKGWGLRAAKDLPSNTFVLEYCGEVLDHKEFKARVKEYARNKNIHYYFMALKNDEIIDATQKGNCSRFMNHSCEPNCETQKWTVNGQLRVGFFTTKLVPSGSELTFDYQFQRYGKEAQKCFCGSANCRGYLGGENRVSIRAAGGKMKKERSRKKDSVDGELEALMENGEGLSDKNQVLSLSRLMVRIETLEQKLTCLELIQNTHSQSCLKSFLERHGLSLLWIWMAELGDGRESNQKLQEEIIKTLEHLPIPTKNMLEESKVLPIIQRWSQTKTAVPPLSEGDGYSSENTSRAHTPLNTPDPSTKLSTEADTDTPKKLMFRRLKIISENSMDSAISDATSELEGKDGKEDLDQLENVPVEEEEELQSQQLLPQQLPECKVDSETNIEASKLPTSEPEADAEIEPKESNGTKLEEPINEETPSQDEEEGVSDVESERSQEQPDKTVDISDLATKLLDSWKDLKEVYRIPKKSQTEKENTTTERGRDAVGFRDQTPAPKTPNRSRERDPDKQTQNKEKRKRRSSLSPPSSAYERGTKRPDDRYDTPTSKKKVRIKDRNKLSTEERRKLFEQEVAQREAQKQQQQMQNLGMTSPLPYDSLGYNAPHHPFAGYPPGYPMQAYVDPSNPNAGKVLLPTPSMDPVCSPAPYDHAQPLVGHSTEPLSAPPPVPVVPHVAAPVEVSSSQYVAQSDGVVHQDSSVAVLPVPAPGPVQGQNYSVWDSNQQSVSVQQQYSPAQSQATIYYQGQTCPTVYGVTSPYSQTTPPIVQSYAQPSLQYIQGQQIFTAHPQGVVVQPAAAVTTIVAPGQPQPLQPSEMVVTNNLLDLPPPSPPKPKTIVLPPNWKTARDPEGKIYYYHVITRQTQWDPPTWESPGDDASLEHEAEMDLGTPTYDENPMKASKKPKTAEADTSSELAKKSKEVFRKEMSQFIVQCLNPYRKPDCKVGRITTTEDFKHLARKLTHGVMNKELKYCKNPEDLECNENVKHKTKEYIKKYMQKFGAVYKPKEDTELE

SETD2, inactive:
Oc1ccccc1N1CCCCC1 0
O=C(O)c1cccc(Nc2ncccn2)c1 0
Cc1cc(N)no1 0
COC(=O)c1c(C)nc(C2CC2)[nH]c1=O 0
CC(=O)c1ccc2c(c1)CNCC2 0
c1ccc2sc(N3CCNCC3)nc2c1 0
FC1(F)CNCC(F)(F)O1 0
Nc1ccc(-c2ccccc2)cc1C(=O)O 0
Oc1ccc(C2CCNCC2)cc1 0
COc1ccc(C2=CCNCC2)cc1 0
Cc1nccn1Cc1cccc(C#N)c1 0
Nc1ccc(SC(F)F)cc1 0
CS(=O)(=O)c1ccc(N2CCNCC2)cc1 0
NC(=O)N1CCC(C(=O)O)CC1 0
Oc1ccc(-n2cncn2)cc1 0
N#CCCN1CCc2ccccc21 0
Oc1cnc(-c2ccccc2)nc1 0
Fc1ccc2c(C3CCNCC3)c[nH]c2c1 0
Oc1nnc(-c2ccccc2)o1 0
Cc1ccc(CCNc2ccccc2)cn1 0
CN(C)c1cc(CN)ccn1 0
CC1(C)OC(=O)c2cc(Br)c(O)cc2O1 0
CN1CC(=O)NC1=O 0
O=C(O)c1ccc(CN2CCOCC2)cc1 0
CC(CN)N1CCc2sccc2C1 (stereo not shown) 0
CCc1ccc(NC2=NCCCS2)cc1 0
Cn1nc(C(F)(F)F)cc1O 0
N#Cc1ccc(C(=O)N2CCOCC2)cc1 0
O=C(Nc1ccccc1)C1CC1 0
O=C1CCN(c2ccncc2)CC1 0
O=c1[nH]ncc2c1oc1ccccc12 0
N#Cc1ccc2ncsc2c1 0
c1ccc(Nc2nncs2)cc1 0
Fc1ccc(CC2CCCNC2)cc1 (stereo not shown) 0
COc1cccc(NC2=NCCCCC2)c1 0
c1ccc(-c2ccncc2)cc1 0
c1cnc2c(c1)NCCC2 0
O=C(O)CC1CCC(=O)N1 (stereo not shown) 0

SETD2, active:
CC1CCc2sc(C(=O)O)cc2C1 (stereo not shown) 1
O=C1NC(=O)/C(=C\c2cccs2)N1 1
